Test [1] has as its target Death-associated protein kinase 1 (Homo sapiens) (UniProt P53355). Particulars: at 1 µM.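 Note: each value is a mean inhibition figure.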
Test [2] deals with T1, Serine/threonine-protein kinase DCLK2 (Homo sapiens) (UniProt Q8N568).
T1 sequence (whole entry): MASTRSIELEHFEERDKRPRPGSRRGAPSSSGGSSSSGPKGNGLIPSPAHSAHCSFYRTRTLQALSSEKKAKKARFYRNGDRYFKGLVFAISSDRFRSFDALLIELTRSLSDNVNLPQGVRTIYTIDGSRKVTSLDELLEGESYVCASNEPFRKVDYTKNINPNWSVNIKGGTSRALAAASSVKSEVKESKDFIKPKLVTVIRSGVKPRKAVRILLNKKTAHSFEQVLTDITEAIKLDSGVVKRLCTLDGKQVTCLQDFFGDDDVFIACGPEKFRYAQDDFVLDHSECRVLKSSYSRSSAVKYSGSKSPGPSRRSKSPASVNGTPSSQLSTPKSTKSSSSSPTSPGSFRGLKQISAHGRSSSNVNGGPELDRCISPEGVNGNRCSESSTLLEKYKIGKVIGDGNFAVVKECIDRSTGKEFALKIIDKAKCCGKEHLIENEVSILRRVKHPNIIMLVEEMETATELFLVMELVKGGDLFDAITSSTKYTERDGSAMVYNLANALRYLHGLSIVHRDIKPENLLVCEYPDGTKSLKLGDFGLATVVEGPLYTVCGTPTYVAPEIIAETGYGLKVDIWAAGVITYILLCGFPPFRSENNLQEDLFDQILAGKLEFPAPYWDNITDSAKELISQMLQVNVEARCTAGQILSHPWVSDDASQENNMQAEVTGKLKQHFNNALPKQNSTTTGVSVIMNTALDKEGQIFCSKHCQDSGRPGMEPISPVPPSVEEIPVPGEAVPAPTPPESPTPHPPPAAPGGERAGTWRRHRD
Particulars: at 0.1 µM.

In test [3] the target is T1, Serine/threonine-protein kinase DCLK2 (Homo sapiens). Conditions: at 1 µM.
Test [4] addresses MAP kinase-activated protein kinase 2 (Homo sapiens) (UniProt P49137). Particulars: at 0.1 µM.
For test [5] the target is unchanged. Conditions: at 1 µM.
Test [6] concerns the target MAP kinase-activated protein kinase 3 (Homo sapiens) (UniProt Q16644). Particulars: at 0.1 µM.
The target is the same in test [7]. Conditions: at 1 µM.
In test [8] the target is Serine/threonine-protein kinase MARK1 (Homo sapiens) (UniProt Q9P0L2). Conditions: at 0.1 µM.
For test [9] the target is unchanged. Particulars: at 1 µM.
In test [10] the target is MAP/microtubule affinity-regulating kinase 3 (Homo sapiens) (UniProt P27448). Conditions: at 0.1 µM.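 Note: mean percent inhibition of MARK3 kinase activity, measured within the GSK PKIS screening panel.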
Sequence of MAP/microtubule affinity-regulating kinase 3 (Homo sapiens) (P27448 whole entry, looked up): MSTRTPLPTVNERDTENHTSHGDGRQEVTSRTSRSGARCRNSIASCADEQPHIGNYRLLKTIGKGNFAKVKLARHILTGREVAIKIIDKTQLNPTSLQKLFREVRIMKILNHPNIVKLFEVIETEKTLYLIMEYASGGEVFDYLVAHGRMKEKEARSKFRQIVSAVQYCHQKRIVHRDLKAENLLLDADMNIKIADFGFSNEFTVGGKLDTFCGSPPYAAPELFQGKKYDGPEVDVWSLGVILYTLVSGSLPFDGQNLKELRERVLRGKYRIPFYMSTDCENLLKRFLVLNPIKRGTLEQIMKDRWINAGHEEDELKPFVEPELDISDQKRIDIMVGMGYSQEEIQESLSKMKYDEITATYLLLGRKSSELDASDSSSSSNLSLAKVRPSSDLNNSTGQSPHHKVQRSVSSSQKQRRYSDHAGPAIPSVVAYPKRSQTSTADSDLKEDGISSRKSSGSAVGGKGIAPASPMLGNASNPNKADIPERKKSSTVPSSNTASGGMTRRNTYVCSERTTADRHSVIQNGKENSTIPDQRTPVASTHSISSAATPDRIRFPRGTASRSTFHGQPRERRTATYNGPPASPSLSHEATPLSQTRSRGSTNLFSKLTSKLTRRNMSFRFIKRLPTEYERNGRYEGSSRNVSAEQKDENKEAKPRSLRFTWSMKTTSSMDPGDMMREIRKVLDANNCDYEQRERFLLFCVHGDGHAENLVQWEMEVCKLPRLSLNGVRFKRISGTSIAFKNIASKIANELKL

Sequence of MAP kinase-activated protein kinase 2 (Homo sapiens) (P49137 whole entry, looked up): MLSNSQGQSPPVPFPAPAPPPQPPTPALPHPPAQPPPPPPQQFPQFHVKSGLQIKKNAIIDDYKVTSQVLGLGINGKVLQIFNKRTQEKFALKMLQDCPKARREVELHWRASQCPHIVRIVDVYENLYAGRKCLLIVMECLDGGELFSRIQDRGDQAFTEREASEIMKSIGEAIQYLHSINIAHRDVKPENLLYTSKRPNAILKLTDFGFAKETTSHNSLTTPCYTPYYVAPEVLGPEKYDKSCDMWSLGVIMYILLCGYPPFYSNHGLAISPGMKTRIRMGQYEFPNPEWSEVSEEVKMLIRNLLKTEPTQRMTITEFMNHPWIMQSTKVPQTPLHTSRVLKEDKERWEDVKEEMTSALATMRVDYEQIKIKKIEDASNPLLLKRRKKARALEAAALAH
Sequence of MAP kinase-activated protein kinase 3 (Homo sapiens) (Q16644 whole entry, looked up): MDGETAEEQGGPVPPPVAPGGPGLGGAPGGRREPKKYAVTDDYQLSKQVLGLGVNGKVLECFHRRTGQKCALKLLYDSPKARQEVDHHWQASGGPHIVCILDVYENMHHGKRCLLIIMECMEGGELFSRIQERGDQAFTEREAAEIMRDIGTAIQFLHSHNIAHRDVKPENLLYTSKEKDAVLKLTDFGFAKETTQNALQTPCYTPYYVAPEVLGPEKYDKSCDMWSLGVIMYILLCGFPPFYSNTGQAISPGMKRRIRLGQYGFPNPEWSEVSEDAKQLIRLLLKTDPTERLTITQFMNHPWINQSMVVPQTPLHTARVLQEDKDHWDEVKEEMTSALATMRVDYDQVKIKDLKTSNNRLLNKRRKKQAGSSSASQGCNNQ
Sequence of Serine/threonine-protein kinase MARK1 (Homo sapiens) (Q9P0L2 whole entry, looked up): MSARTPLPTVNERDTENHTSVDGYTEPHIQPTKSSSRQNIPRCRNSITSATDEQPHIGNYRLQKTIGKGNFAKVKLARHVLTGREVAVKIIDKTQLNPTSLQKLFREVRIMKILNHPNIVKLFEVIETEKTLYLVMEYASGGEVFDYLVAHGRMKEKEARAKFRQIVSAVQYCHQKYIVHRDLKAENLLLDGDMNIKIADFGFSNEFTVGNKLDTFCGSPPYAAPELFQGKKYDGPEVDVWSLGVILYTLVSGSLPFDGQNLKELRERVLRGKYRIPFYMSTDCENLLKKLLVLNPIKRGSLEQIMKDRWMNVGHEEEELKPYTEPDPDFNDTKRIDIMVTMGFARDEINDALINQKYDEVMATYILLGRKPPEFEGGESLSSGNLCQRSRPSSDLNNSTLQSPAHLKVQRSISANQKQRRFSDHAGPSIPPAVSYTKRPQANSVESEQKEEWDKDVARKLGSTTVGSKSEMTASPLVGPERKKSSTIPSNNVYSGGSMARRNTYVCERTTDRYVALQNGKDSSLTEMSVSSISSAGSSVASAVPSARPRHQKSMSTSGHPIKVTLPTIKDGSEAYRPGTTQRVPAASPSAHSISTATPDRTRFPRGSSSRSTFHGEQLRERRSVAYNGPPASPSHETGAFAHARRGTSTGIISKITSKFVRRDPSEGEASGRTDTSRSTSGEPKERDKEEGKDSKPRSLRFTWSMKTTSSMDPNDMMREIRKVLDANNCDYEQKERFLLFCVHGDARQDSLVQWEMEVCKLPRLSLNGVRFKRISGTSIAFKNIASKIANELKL
Sequence of Death-associated protein kinase 1 (Homo sapiens) (P53355 whole entry, looked up): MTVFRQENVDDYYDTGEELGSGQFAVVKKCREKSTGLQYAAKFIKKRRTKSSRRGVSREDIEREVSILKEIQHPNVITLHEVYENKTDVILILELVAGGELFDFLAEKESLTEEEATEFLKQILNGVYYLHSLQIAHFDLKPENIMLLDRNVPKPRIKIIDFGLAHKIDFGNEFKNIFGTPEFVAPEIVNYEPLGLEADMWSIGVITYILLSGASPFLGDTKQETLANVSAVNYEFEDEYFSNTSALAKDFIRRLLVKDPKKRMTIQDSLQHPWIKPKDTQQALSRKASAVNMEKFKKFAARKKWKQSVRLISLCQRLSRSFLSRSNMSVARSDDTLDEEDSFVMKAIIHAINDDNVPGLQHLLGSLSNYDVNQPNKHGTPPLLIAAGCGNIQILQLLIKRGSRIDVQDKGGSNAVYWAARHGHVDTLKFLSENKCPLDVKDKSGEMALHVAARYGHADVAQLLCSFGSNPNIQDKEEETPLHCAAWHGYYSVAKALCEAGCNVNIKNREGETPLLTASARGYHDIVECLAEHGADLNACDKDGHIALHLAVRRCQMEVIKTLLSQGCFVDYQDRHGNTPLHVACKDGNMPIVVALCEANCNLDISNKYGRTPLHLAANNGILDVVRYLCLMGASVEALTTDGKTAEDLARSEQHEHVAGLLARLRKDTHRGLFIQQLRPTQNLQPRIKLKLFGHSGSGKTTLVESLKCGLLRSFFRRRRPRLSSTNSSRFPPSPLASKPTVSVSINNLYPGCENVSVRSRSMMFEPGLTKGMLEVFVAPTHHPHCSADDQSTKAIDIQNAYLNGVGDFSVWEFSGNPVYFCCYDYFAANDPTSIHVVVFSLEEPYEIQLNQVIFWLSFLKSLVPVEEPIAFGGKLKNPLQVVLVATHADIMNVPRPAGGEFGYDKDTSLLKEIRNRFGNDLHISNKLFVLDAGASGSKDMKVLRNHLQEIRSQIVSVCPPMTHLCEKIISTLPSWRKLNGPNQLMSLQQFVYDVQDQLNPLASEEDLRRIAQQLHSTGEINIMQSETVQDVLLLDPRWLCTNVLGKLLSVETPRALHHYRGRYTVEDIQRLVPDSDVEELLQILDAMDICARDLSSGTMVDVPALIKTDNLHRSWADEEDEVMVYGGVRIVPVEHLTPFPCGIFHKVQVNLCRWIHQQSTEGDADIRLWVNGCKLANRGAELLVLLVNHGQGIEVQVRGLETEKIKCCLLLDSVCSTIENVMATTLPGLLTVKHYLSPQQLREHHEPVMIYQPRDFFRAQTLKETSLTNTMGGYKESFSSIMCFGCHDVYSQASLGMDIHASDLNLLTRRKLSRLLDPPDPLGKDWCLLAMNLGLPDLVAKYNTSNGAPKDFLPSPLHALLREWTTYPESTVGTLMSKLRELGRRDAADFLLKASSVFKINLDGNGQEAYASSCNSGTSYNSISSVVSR

What is called inhibition is the change of the read-out against control, counted positive when it falls. On to `COc1cccc(-n2cnc3c(N/N=C/c4ccncc4)ncnc32)c1`, for which the inhibition in test [1] was -2.81%; in test [2] it was -3.07%; in test [3] it was -0.03%; in test [4], -0.39%; in [5], -0.48%; in [6], -0.9%. Moreover, the inhibition was -2.07% in test [7], 1.01% in test [8], 6.09% in test [9] and 1.08% in [10].

Turning to `Cc1ccc(C(=O)NC(C)C)cc1-c1ccc(C(=O)NCC2CC2)cc1`, the inhibition in [1] was -2.3%; in test [2] it was -3.07%; in test [3], -1.07%; in test [4], -1.44%; in [5], -1.8%; in [6], 0.42%. Further, the inhibition in test [7] came to 9.15%; in test [8], 0.27%; in test [9], 0.65%; in test [10], 0.19%.

For the compound `COc1ccc(C2=C(N3CCc4ccccc43)C(=O)NC2=O)cc1`, the inhibition worked out at 4.07% in test [1]; 2.43% in test [2]; 0.92% in test [3]; 2.76% in test [4]; 1.74% in test [5]; 4.85% in test [6]. The inhibition in test [7] amounted to 5.21%; in [8], 3.48%; in test [9], 5.45%; in [10], 3.65%.

Regarding `COc1ccc(-c2ccc3c(NC(=O)C4CC4)n[nH]c3n2)cc1`, the inhibition in test [1] is 3.76%; in [2], -1.52%; in test [3], 2.41%; in test [4] it was 1.32%; in test [5] it was 1.4%; in test [6], 1.44%. Further, the inhibition in [7] worked out at 3.8%; in test [8], 1.93%; in test [9] it was 5.02%; in test [10], 2.03%.

`C[C@@H](Oc1cc(-n2cnc3ccc(OCC4CCN(C)CC4)cc32)sc1C(N)=O)c1ccccc1Cl`: the inhibition in test [1] was 9.2%; in [2] it was 0.87%; in test [3], 4.91%; in test [4], 2.09%; in [5], 4.06%; in test [6] it was 2.95%. For the same compound, the inhibition in [7] was 3.34%; in test [8], 3.83%; in [9], 24.3%; in [10], 4.91%.

`NC(=O)Cc1ccccc1Oc1nccc(-c2c(-c3ccc(F)cc3)ncn2C2CCNCC2)n1`: the inhibition in [1] was 4.92%; in [2], 0.97%; in test [3], 0.45%; in [4], 0.74%; in test [5], 0.89%; in test [6], 13.4%. Moreover, the inhibition in test [7] worked out at 28.7%; in test [8] it was 2.13%; in test [9] it was 4.3%; in [10], 9.03%.

On to `FC(F)(F)c1cccc(Nc2nccc(-c3cnn4nc(-c5ccccc5)ccc34)n2)c1`, for which the inhibition is 1.95% in test [1]; -0.23% in [2]; 2.76% in test [3]; 1.22% in [4]; -0.44% in [5]; 3.72% in test [6]. The inhibition in test [7] was 2.87%; in test [8], 2.35%; in test [9], 2.53%; in test [10] it was 3.77%.

Take `CS(=O)(=O)CCNCc1ccc(-c2ccc3ncnc(Nc4ccc(OCc5ccccc5)c(Br)c4)c3c2)o1`: the inhibition in [1] was 2.27%; in test [2], -2.49%; in test [3] it was -1.71%; in test [4] it was 1.3%; in test [5], 0.14%; in test [6], 3.07%. Also, the inhibition stood at 2.03% in test [7], 1.99% in [8], 1.61% in test [9] and 3.89% in [10].

As for `Fc1ccc(-c2c(-c3ccncc3)nc3n2CCS3)cc1`, the inhibition is -1.77% in test [1]; -5.23% in test [2]; -4.37% in test [3]; 0.4% in [4]; 0.36% in test [5]; 1.43% in test [6]. The inhibition in test [7] stood at 1.3%; in [8], 2.07%; in test [9], 3.24%; in [10], 1.44%.

Consider `O=C(Nc1n[nH]c2cc(-c3cc(F)ccc3F)ccc12)C1CC1`, for which the inhibition is -0.43% in test [1]; 1.87% in test [2]; 0.55% in [3]; 1.65% in test [4]; 1.03% in test [5]; 3.84% in test [6]. Further, the inhibition in [7] was determined as 3.99%; in test [8], 2.47%; in test [9], 5.89%; in [10], 2.76%.

`NS(=O)(=O)c1ccc(N/N=C2\C(=O)Nc3ccc(C(=O)NCCCn4ccnc4)cc32)cc1`: the inhibition in test [1] amounted to 14.2%; in [2], 1.59%; in test [3], 2.86%; in test [4], 4.69%; in test [5], 5.55%; in [6], 9.93%. Further, the inhibition in [7] worked out at 10.6%; in test [8], 5.69%; in test [9] it was 22.3%; in [10] it was 1.88%.

Take `Clc1ccc(CNc2nccc(-c3cnn4ncccc34)n2)cc1`: the inhibition is 11.8% in [1]; -0.21% in [2]; -0.19% in test [3]; 3.88% in [4]; 3.81% in [5]; 7.41% in [6]. The inhibition in test [7] turned out to be 7.89%; in test [8], 1.55%; in test [9], 1.16%; in [10], 0.99%.

For `COc1ccc2ncn(-c3cc(O[C@H](C)c4ccccc4Cl)c(C(N)=O)s3)c2c1`, the inhibition is 1.29% in [1]; -3.36% in test [2]; -2.8% in [3]; 1.56% in test [4]; 1.62% in [5]; 3.18% in test [6]. For the same compound, the inhibition in test [7] came out at 2.49%; in test [8], 3.24%; in [9], 2.92%; in test [10], 3.81%.

Take `Cc1ccc(C(=O)NC2CCC2)cc1-c1ccc(C(=O)NCC2CC2)cc1`: the inhibition in [1] was 4.36%; in [2], 0.61%; in test [3], 4.16%; in [4], 1.17%; in test [5], 0.94%; in test [6], 5.84%. Moreover, the inhibition is 18.9% in test [7], 2.6% in test [8], 1.46% in test [9] and 3.09% in test [10].

On to `C[C@@H](Oc1cc(-n2cnc3ccc(OC4CCN(C)CC4)cc32)sc1C(N)=O)c1ccccc1Cl`, for which the inhibition was 1.99% in [1]; -3.12% in test [2]; -1.54% in test [3]; 1.32% in [4]; 2.41% in test [5]; 3.38% in test [6]. Moreover, the inhibition in [7] stood at 3.91%; in test [8] it was 3.46%; in [9], 8.24%; in test [10] it was 4.33%.

With `C/C(Nc1ccc(S(N)(=O)=O)cc1)=C1/C(=O)Nc2ccccc21`, the inhibition is 1.66% in test [1]; 4.83% in [2]; 2.32% in [3]; -0.92% in test [4]; -0.57% in [5]; -0.79% in test [6]. In addition, the inhibition in [7] is -0.11%; in [8], 4.3%; in [9] it was 32.8%; in [10], 2.37%.

With `COc1cc(Nc2ncc3c(C)nc(-c4cccc(C(F)(F)F)c4)n3n2)cc(OC)c1OC`, the inhibition is 1.2% in test [1]; 0.76% in [2]; -1.04% in test [3]; 1.86% in [4]; 2.09% in test [5]; 4.68% in [6]. Moreover, the inhibition came to 5.16% in [7], 2.7% in test [8], 15.5% in [9] and 1.84% in test [10].

Values taken from ChEMBL document CHEMBL1961873, “Compounds: GSK PKIS; Assays: Nanosyn kinase panel” (2012).
